Measurements: PubChem BioAssay (NCI)
Compounds without any hit were thinned out: in the full panel of roughly 83,000, 20% have a hit.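 For each line, cells grew in 96-well plates with the test compound present at a single concentration for 48 hours.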 Unmarked numbers belong to inactive results. Activity calls are given as the source filed them. Rule for the calls: active = growth percent below 10; inactive = the rest.

Columns and labels:
Assay in all cases: NCI-60 one-dose screen, 48 h (100 = growth as untreated, 0 = no growth, -100 = all killed)
Conditions in all cases: 10 µM
SK-MEL-2 melanoma = test system: SK-MEL-2 melanoma
EKVX NSCLC = test system: EKVX NSCLC
SN12C renal = test system: SN12C renal
UO-31 renal = test system: UO-31 renal
TK-10 renal = test system: TK-10 renal
ACHN renal = test system: ACHN renal
CAKI-1 renal = test system: CAKI-1 renal
A498 renal = test system: A498 renal
CCRF-CEM leukemia = test system: CCRF-CEM leukemia
MOLT-4 leukemia = test system: MOLT-4 leukemia
SR leukemia = test system: SR leukemia
RPMI-8226 leukemia = test system: RPMI-8226 leukemia
OVCAR-8 ovarian = test system: OVCAR-8 ovarian
OVCAR-5 ovarian = test system: OVCAR-5 ovarian
OVCAR-4 ovarian = test system: OVCAR-4 ovarian
SK-OV-3 ovarian = test system: SK-OV-3 ovarian
IGROV1 ovarian = test system: IGROV1 ovarian
OVCAR-3 ovarian = test system: OVCAR-3 ovarian
HS 578T breast = test system: HS 578T breast
NCI/ADR-RES ovarian = test system: NCI/ADR-RES ovarian

| Compound | growth (SK-MEL-2 melanoma) | growth (EKVX NSCLC) | growth (SN12C renal) | growth (UO-31 renal) | growth (TK-10 renal) | growth (ACHN renal) | growth (CAKI-1 renal) | growth (A498 renal) | growth (CCRF-CEM leukemia) | growth (MOLT-4 leukemia) | growth (SR leukemia) | growth (RPMI-8226 leukemia) | growth (OVCAR-8 ovarian) | growth (OVCAR-5 ovarian) | growth (OVCAR-4 ovarian) | growth (SK-OV-3 ovarian) | growth (IGROV1 ovarian) | growth (OVCAR-3 ovarian) | growth (HS 578T breast) | growth (NCI/ADR-RES ovarian) |
| --- | --- | --- | --- | --- | --- | --- | --- | --- | --- | --- | --- | --- | --- | --- | --- | --- | --- | --- | --- | --- |
| CC(=O)Nc1ccc2c(c1)C(N1CC3CCC(CC3)C1)c1ccccc1-2 (stereo not given) | 96.7% | 88.5% | 86.8% | 66.7% | 113% | 93% | 70.9% | 78.5% | 74.5% | 63.5% | 0.162% (active) | 52.5% | 88.3% | 95.8% | 65.9% | 91.4% | 92.9% | 100% | 83.2% | 88.6% |
| O=CNc1c(Cl)cc2c(c1Cl)Cc1cc([N+](=O)[O-])ccc1-2 | 38.1% | 30.7% | 80.6% | 71.7% | 90.3% | 68.7% | 82.1% | 85.9% | 14.7% | 33% | 57% | 13.9% | 58.8% | 82.3% | 50.8% | 68% | 38.6% | 41% | 75.3% | 57.4% |
| C=CCNCCCN1C(=O)c2ccc3c4c(ccc(c24)C1=O)C(=O)N(CCCNCC=C)C3=O | -35.6% (active) | -78.7% (active) | -77.7% (active) | -44.3% (active) | -3.01% (active) | -9.77% (active) | -42.8% (active) | -71% (active) | 4.96% (active) | -3.33% (active) | -12.8% (active) | 11.3% | -14.5% (active) | -44.6% (active) | -98.5% (active) | -36.9% (active) | -70.3% (active) | -18.1% (active) | -41.3% (active) | -7.11% (active) |
| O=C(NNc1nc(N2CCCC2)nc(N2CCCC2)n1)c1ccccc1 | 101% | 102% | 100% | 81.7% | 114% | 102% | 116% | 102% | 103% | 68.4% | 70.8% | 106% | 104% | 100% | 106% | 121% | 103% | 108% | 104% | 102% |
| CCOc1nc(-c2ccccc2)cc2c(O)c(C(=O)NC(C)C)[nH]c(=O)c12 | 126% | 105% | 114% | 80.2% | 133% | 97.6% | 94.2% | 100% | 58.2% | 99.1% | 94% | 40.1% | 103% | 114% | 118% | 98.6% | 65.4% | 100% | 82.5% | 96.8% |
| Nc1ccc2c(c1)Cc1cc(N)c(Cl)cc1-2 | 102% | 57.2% | 89.8% | 52.6% | 115% | 98.5% | 94.1% | 118% | 79.8% | 90% | 88.8% | 96.8% | 97.9% | 112% | 84% | 113% | 98.2% | 124% | 89.8% | 107% |
| CCOC(=O)c1c(O)c2cc(-c3ccccc3)nc(OCC)c2c(=O)n1C | 87.9% | 96% | 98.7% | 79.6% | 123% | 98.3% | 97.3% | 90.3% | 56% | 107% | 98% | 39.2% | 104% | 104% | 90.1% | 107% | 69.8% | 103% | 93% | 82.2% |
| CCOC(=O)C(=O)Cc1cccnn1 | 103% | 111% | 99.9% | 82.9% | 101% | 103% | 103% | 113% | 91.7% | 93.4% | 101% | 102% | 103% | 103% | 102% | 106% | 109% | 122% | 133% | 104% |
| C[C@]12CC[C@H]3[C@@H](CCC4=CC(=O)CC[C@@]43C)[C@@H]1CC[C@@H]2c1csc(N)n1 | 62.9% | 23.6% | 71.8% | 44% | 87.3% | 77.2% | 47.3% | 84.3% | 42.1% | 27.7% | 26.4% | 19.1% | 46.5% | 99.8% | 23.1% | 89.1% | 87.3% | 63% | 104% | 32.1% |
| CCN(CC)CCCOC(=O)Nc1ccccc1Cl | 101% | 108% | 102% | 91.7% | 98.9% | 108% | 104% | 97.7% | 88.4% | 98% | 101% | 97.3% | 111% | 110% | 115% | 111% | 123% | 124% | 121% | 107% |
| CC[C@@]1(C(N)=O)CC2C=CC1C2 (stereo not given in full) | 105% | 102% | 102% | 95.5% | 108% | 113% | 103% | 123% | 87.9% | 88.3% | 85.8% | 102% | 106% | 113% | 114% | 103% | 123% | 132% | 118% | 113% |
| Cc1ccc(Cl)cc1Nc1nc(C(F)(F)F)ccc1C(=O)N/N=C/c1c(Cl)cccc1Cl | 0.639% (active) | 4.91% (active) | 9.96% (active) | -23.3% (active) | 22.7% | 0.0524% (active) | -12.5% (active) | -13.3% (active) | -21.2% (active) | 8.23% (active) | 123% | -51.2% (active) | 10.6% | 24.2% | 17.5% | -8.46% (active) | -8.67% (active) | -28.5% (active) | -10.1% (active) | 5.19% (active) |
| COc1ccc(Cn2cc3c(c2-c2cc(OC)c(OC)c(OC)c2)CCc2cnoc2-3)cc1[N+](=O)[O-] | 43.4% | 20.4% | 43.4% | 36.9% | 76.4% | 60.4% | 16.1% | 45.2% | 22% | 30% | 22% | 27.9% | 48.7% | 58.6% | 47% | -12.7% (active) | 9.29% (active) | -23.6% (active) | 3.07% (active) | 5.02% (active) |
| COc1cc(/C=C/C(=O)c2cc(-c3ccc(F)cc3)ccc2O)cc(OC)c1OC | 75.4% | 53% | 74.3% | 53.1% | 108% | 76.8% | 60.5% | 81.8% | -3.16% (active) | 26.3% | 49.9% | 7.24% (active) | 66.7% | 97.5% | 68.3% | 89.5% | 84.1% | 82.4% | 86% | 72.1% |
| CCOC(=O)C(CCC1=NC(C)(C)CC(C)O1)C(=O)OCC (stereo not given) | 34.1% | 107% | 95.7% | 77.5% | 101% | 6.26% (active) | 45.7% | 106% | 111% | 68.8% | 68.6% | 111% | 85.5% | 62.5% | 90.6% | 101% | 96.2% | 107% | 95.3% | 83% |
| COc1ccc(C(=O)n2nc(CC(=O)NCc3ccccc3)nc2N)cc1 | 97.5% | 113% | 92.5% | 82.9% | 103% | 117% | 110% | 110% | 104% | 89.8% | 93.6% | 117% | 115% | 113% | 105% | 107% | 93.7% | 118% | 103% | 112% |
